The text below walks through data of PubChem BioAssay (Tox21).

Each structure is given as a SMILES string. Inconclusive results are not listed. A structure can be active in one record and inactive in another. Activity calls are given as the source filed them. Unless noted, calls follow the shape of the full dose curve.

Assay [1] in a line: Nuclear factor erythroid 2-related factor 2/antioxidant responsive element (Nrf2/ARE) small molecule agonists: qHTS cell viability counter screen in human keratinocytes (AID 1919968; active = well fitted curve in the direction sought with a large enough effect in the repeat runs; an effect the other way counts as inactive or inconclusive; also: nearly all actives have a fitted effect of over 55% in size). The method, boiled down: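 Fluorescence read-out from CellTiter-Fluor after 1 h at 37 C. Wells held HaCaT-derived ARE-luciferase reporter cells (1,500/well) treated 23 h with DMSO-dissolved compounds. Run in the same wells as the luciferase agonist read.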
A general note: Quantitative high-throughput screening tests each substance at several concentrations.

Assay [2] in a line: Nuclear factor erythroid 2-related factor 2/antioxidant responsive element (Nrf2/ARE) small molecule agonists: luciferase reporter gene qHTS assay in human keratinocytes (AID 1919969). Also: nearly all actives have a fitted effect of over 35% in size. On the technique in general: In a reporter assay the amount or activity of a reporter protein is the signal.
The target in assay [3] is Gonadotropin-releasing hormone receptor (Homo sapiens) (UniProt P30968). Put plainly: Human gonadotropin-releasing hormone receptor (GnRHR) small molecule agonists, calcium flux assay in GnRHR-HEK293 cells (AID 1920063). Also: nearly all actives have a fitted effect of over 35% in size. The gist of the method: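 Calcium-dye fluorescence, Ex/Em=480/540, recorded every 1 sec over 3 min after compound addition to GnRHR-HEK293 cells. Cells had been seeded 18 hours earlier and dye-loaded for 1 hour at 37 C. Fifteen concentrations, triplicates.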
A general note: Calcium flux is commonly read through the fluorescence of an indicator in the cells.

Assay [4] has as its target KiSS-1 receptor (Homo sapiens) (UniProt Q969F8). Put plainly: Human kisspeptin (KISS1R) small molecule agonists, calcium flux assay in KISS1R-HEK293 cells (AID 1920064; active = well fitted curve in the direction sought with a large enough effect in the repeat runs; an effect the other way counts as inactive or inconclusive). The gist of the method:
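Calcium flux read-out: kinetic fluorescence at Ex/Em=480/540, 1 s intervals over 3 min, after pin-tool compound addition to dye-loaded KISS1R-HEK293 cells. Fifteen concentrations, triplicates.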

The nature of assay [5]: G protein-coupled receptor (GPCR) small molecule agonists, calcium flux assay: HEK293 wild type cell line counter screen (AID 1920065). The method, boiled down: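 Agonist mode; 18 h seeding at 37 C, 1 h dye load at 37 C; compounds pinned from DMSO, ATP as positive control; kinetic fluorescence 480/540 nm, 3 min, 1 s reads; 15 concentrations, triplicate.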
The nature of assay [6]: p53 small molecule agonists, cell-based qHTS assay with human liver microsomes: qHTS cell viability counter screen (AID 1963579). Also: nearly all actives have a fitted effect of over 45% in size. The method, boiled down:
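Tox21 library compounds, delivered from DMSO stocks, were tested on p53RE-bla cells together with 0.5 mg/mL human liver microsomes and 0.5 mg/mL NADPH (final) over 16 h at 37 C; CellTiter-Glo luminescence served as the cytotoxicity measure.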

Assay [7] can be described thus: p53 small molecule agonists, cell-based qHTS assay with rat liver microsomes: qHTS cell viability counter screen (AID 1963580). Also: nearly all actives have a fitted effect of over 45% in size. The gist of the method: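 Rat liver microsome (0.5 mg/mL final) and NADPH (0.5 mg/mL final) co-incubation with compounds for 16 h at 37 C on HCT-116 p53RE-bla cells; cytotoxicity taken from intracellular ATP luminescence.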
For assay [8], the target named is 5-hydroxytryptamine receptor 2A (Homo sapiens) (UniProt P28223). Put plainly: 5-hydroxytryptamine receptor 2A (HTR2A) small molecule agonists, cell-based qHTS assay (AID 1963587). Also: nearly all actives have a fitted effect of over 30% in size. The gist of the method:
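Kinetic calcium-flux fluorescence (2 min, 1 sec intervals) after compound addition in agonist mode. HTR2A-CHO cells were cultured 18 h, then dye-loaded 1 h at 37 C.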

Assay [9] has as its target Muscarinic acetylcholine receptor M1 (Homo sapiens) (UniProt P11229). Kind of assay: Cholinergic receptor muscarinic 1 (CHRM1) small molecule antagonists, cell-based qHTS assay (AID 1963588). Also: nearly all actives have a fitted effect of over 40% in size. Also: potency is read from the fitted curve at half-maximal effect. The method, boiled down:
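Compounds were tested at 15 concentrations in three independent runs. Dye-loaded CHRM1-CHO cells were exposed 5 min at room temperature before stimulation by acetylcholine added at 50nM. Intracellular calcium was read kinetically on FDSS for 3 min.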

The target is the same in assay [10]. Put plainly: Cholinergic receptor muscarinic 1 (CHRM1) small molecule agonists, cell-based qHTS assay (AID 1963589). Also: nearly all actives have a fitted effect of over 35% in size. The method, boiled down:
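Calcium flux read-out: kinetic fluorescence at 1 sec intervals after pin-tool compound addition to dye-loaded CHRM1-CHO cells (human M1). Agonist mode; 15 concentrations tested in triplicate independent runs.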

Assay [11] can be described thus: cAMP Responsive Elements (CRE) small molecule agonists, cell-based qHTS assay (AID 1963590). The method, boiled down: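 Beta-lactamase reporter readout: LiveBLAzer B/G FRET substrate, 2 h at room temperature, added after 3 h compound treatment of CRE-bla HEK 293T cells at 37 C/5% CO2.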
A short description of assay [12]: cAMP Responsive Elements (CRE) small molecule antagonists, cell-based qHTS assay (AID 1963591; active = well fitted inhibition curve with a large enough effect in the signal ratio in the repeat runs, not every such curve was filed as active; the % refers to the signal ratio). The gist of the method:
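HEK293T CRE-bla; 18 h preincubation; compound pin-transfer; NKH477 0.25 uM final, 3 h, 37 C; LiveBLAzer FRET substrate 2 h RT.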

For assay [13], the target named is Beta-2 adrenergic receptor (Homo sapiens) (UniProt P07550). Kind of assay: Adrenergic beta2 receptor (ADRB2) small molecule antagonists, cell-based qHTS assay (AID 1963592). Also: series mostly up to about 92 µM; nearly all actives have a fitted effect of over 50% in size. The gist of the method:
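Assay format: CHO-ADRB2 cells, 18-20hr seeding at 37C/5% CO2, then compound plus 1nM isoproterenol agonist mix for 0.5hr RT. Homogeneous time-resolved fluorescence cAMP detection after 1hr, expressed as 665/615 nm ratio.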

For assay [14] the target is unchanged. Put plainly: Adrenergic beta2 receptor (ADRB2) small molecule agonists, cell-based qHTS assay (AID 1963593).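 Also: CHO cells stably overexpressing human ADRB2.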 The method, boiled down: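 CHO cells stably over-expressing ADRB2 were plated overnight at 37C, then dosed with compounds plus a stimulation mix containing 100uM IBMX and 25uM Ro-20-1724 for 0.5hr at room temperature. cAMP was measured by HTRF competition, 1hr.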

Assay [15] deals with D(2) dopamine receptor (Homo sapiens) (UniProt P14416). Kind of assay: Dopamine D2 receptor (DRD2) small molecule agonists, cell-based qHTS assay (AID 1963594). Also: nearly all actives have a fitted effect of over 35% in size. The method, boiled down:
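cAMP accumulation in DRD2-HEK293 cells measured by HTRF after 1 h detection; compounds added 10 min before NKH477 (200nM […]) forskolin-analogue stimulation, 30 min at room temperature, with Ro20-1724 present at 0.1 mM final.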

Assay [16] has the same target. Kind of assay: Dopamine D2 receptor (DRD2) small molecule antagonists, cell-based qHTS assay (AID 1963595; active = well fitted inhibition curve with a large enough effect in the signal ratio in the repeat runs, with a control signal flat; the % refers to the signal ratio). The method, boiled down:
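HEK293 cells stably expressing DRD2 were preincubated with 0.1 mM Ro20-1724, then with compound for 10 min at room temperature. Cells were stimulated with 200 nM NKH477 plus 12 nM quinpirole for 30 min, and cAMP was read by HTRF.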

A short description of assay [17]: p53 small molecule agonists, cell-based qHTS assay: qHTS cell viability counter screen (AID 1963581). Also: nearly all actives have a fitted effect of over 45% in size. The gist of the method:
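Cytotoxicity read-out: ATP-based luminescence (CellTiter-Glo, 30 min RT) measured in the same wells as the p53 reporter assay, HCT-116 p53RE-bla cells, 16 h compound exposure at 37 C.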

In assay [18] the target is 5-hydroxytryptamine receptor 2A (Homo sapiens) (UniProt P28223). Put plainly: 5-hydroxytryptamine receptor 2A (HTR2A) small molecule antagonists, cell-based qHTS assay (AID 1963586). Also: nearly all actives have a fitted effect of over 45% in size. The method, boiled down:
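CHO cells stably expressing human HTR2A were plated for 18 h at 37 C, then loaded with calcium dye for 1 h. Compounds were preincubated 5 min at room temperature before DOI (4 nM solution) was added. Kinetic fluorescence was read for 3 min.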

D(2) dopamine receptor (Homo sapiens), sequence (P14416 whole entry, looked up): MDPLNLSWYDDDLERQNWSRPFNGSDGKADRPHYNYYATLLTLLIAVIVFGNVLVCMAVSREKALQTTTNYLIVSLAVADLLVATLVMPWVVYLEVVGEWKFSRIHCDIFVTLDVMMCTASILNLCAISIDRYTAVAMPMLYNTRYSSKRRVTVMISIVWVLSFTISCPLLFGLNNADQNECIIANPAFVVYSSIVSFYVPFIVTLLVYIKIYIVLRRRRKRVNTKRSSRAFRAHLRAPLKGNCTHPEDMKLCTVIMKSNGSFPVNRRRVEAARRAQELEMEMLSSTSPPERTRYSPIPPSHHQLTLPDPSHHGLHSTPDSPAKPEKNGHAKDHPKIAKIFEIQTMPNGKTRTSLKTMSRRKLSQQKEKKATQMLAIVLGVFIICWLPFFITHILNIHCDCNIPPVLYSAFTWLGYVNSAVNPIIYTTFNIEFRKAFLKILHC
5-hydroxytryptamine receptor 2A (Homo sapiens), sequence (P28223 whole entry, looked up): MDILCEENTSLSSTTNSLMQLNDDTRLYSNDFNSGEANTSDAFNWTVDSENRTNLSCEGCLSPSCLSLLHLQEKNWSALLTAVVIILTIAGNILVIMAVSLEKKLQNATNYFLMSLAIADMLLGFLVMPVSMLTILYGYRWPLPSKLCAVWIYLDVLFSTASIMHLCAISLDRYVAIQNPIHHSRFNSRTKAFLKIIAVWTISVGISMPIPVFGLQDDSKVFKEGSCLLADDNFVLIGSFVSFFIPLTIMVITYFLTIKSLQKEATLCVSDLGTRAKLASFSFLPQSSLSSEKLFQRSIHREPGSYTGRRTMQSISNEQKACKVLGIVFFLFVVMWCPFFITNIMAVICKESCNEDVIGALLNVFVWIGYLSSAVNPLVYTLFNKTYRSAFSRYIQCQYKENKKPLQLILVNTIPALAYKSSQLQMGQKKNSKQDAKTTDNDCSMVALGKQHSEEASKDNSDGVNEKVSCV
Muscarinic acetylcholine receptor M1 (Homo sapiens), sequence (P11229 whole entry, looked up): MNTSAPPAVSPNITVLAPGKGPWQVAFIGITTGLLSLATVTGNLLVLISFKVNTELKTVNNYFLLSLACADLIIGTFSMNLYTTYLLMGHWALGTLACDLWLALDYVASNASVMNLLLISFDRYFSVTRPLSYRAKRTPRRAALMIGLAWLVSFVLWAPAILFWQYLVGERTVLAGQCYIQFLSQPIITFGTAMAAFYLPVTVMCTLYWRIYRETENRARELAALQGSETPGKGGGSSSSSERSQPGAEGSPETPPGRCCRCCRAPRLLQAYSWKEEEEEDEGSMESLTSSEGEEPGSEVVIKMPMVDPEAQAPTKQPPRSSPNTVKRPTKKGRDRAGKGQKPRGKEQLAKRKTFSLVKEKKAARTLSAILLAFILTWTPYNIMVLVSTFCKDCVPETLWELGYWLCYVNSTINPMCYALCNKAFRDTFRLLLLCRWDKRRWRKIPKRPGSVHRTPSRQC
Gonadotropin-releasing hormone receptor (Homo sapiens), sequence (P30968 whole entry, looked up): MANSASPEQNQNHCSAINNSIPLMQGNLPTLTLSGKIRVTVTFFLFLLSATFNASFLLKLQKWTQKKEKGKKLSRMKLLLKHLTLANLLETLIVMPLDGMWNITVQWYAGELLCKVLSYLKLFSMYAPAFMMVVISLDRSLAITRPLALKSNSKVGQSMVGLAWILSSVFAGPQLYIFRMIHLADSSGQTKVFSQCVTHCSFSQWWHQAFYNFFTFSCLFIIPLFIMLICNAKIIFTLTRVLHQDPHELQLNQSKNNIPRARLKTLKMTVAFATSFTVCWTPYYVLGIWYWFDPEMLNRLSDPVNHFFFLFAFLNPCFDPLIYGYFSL
Beta-2 adrenergic receptor (Homo sapiens), sequence (P07550 whole entry, looked up): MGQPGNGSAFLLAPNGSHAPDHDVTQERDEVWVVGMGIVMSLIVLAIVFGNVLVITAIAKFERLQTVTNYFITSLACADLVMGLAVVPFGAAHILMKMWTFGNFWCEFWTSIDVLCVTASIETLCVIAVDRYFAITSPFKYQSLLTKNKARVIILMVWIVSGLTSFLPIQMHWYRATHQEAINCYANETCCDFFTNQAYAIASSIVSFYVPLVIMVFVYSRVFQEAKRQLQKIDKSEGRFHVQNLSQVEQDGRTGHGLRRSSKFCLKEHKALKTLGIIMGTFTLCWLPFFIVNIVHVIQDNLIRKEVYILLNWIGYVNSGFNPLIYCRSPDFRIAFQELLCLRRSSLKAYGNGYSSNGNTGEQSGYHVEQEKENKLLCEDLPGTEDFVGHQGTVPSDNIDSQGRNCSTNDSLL
KiSS-1 receptor (Homo sapiens), sequence (Q969F8 whole entry, looked up): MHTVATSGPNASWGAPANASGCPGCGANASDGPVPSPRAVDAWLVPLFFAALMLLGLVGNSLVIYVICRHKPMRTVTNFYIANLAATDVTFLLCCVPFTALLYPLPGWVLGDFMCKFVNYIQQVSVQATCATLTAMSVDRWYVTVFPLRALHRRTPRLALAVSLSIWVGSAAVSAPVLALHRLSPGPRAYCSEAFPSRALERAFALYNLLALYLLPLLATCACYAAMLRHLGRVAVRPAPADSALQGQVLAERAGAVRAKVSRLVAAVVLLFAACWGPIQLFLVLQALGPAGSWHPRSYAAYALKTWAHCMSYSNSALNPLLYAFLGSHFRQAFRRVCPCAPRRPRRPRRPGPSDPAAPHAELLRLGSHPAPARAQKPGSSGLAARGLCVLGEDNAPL

On to `CC1C=[C-]C=C1.[C-]#[O+].[C-]#[O+].[C-]#[O+].[Mn]`, for which the Potency result in assay [1], in assay [2], in assay [3], in assay [4], in [5] and in assay [6] was “inactive” throughout. Besides, the Potency result in assay [7], in [8], in assay [9], in [10], in [11] and in assay [12] was “inactive” each time. Also, the Potency entry in assay [13], in assay [14], in [15] and in [16] was “inactive” each time.
In the case of `NN=C(N)N`, the Potency entry in assay [1], in assay [2], in [3], in assay [4], in assay [5] and in [6] was “inactive” throughout. Moreover, the Potency result in assay [17], in assay [18], in assay [8], in assay [9], in assay [10] and in assay [11] was “inactive” throughout. For the same molecule, the Potency entry in [12], in assay [13], in assay [14], in assay [15] and in assay [16] was “inactive” in each case.
For the molecule `CCn1cc[n+](C)c1`, the Potency result in assay [1], in [2], in assay [3], in [4], in [5] and in assay [6] was “inactive” each time. Besides, the Potency entry in assay [7], in assay [17], in assay [18], in assay [8], in assay [9] and in [11] was “inactive” throughout. Besides, the Potency entry in assay [12], in assay [13], in assay [14], in assay [15] and in assay [16] was “inactive” in each case.
Regarding `CN(C)c1nc(=O)n(C2CCCCC2)c(=O)n1C`, the Potency entry in assay [1], in assay [2], in [3], in assay [4], in assay [5] and in assay [6] was “inactive” throughout. The Potency result in [7], in assay [17], in assay [18], in [8], in assay [9] and in [11] was “inactive” in each case. Further, the Potency entry in [12], in [13], in [14], in assay [15] and in assay [16] was “inactive” in each case.
`O=[N+]([O-])/N=C1\NCCN1Cc1ccc(Cl)nc1`: the Potency result in assay [1], in assay [2], in assay [3], in assay [4], in [5] and in assay [6] was “inactive” throughout. The Potency result in assay [17], in assay [18], in assay [8], in assay [9], in assay [10] and in assay [11] was “inactive” each time. For the same molecule, the Potency entry in assay [12], in assay [13], in assay [14] and in [16] was “inactive” throughout.
In the case of `O=C(O)Cc1ccccc1`, the Potency result in assay [1], in [2], in assay [3], in assay [4], in assay [5] and in assay [6] was “inactive” in each case. The Potency entry in assay [7], in assay [17], in [18], in assay [8], in assay [10] and in assay [11] was “inactive” in each case. In addition, the Potency entry in [12], in [13], in assay [15] and in assay [16] was “inactive” each time. Moreover, in [9], the Potency is 266 nM (active) and inactive.
With `O=S(=O)(O)OOS(=O)(=O)O`, the Potency entry in [1], in assay [2], in assay [3], in assay [4], in assay [5] and in assay [6] was “inactive” throughout. Moreover, the Potency result in assay [7], in [18], in assay [8], in [9], in assay [10] and in [11] was “inactive” each time. Moreover, the Potency entry in [12], in assay [13], in assay [14], in assay [15] and in [16] was “inactive” in each case.
